High-throughput results from PubChem.
Tau FP inhib – inhibitors of human tau fibril formation; P10636; AID 1468; Potency, µM (highest dose often 57.7 µM), actives largely listed as inhibitors; K18 P301L tau heparin fibrillization, Alexa594 FP, 6 h; hit rate 0.39% among 280,000; also: nearly all actives have a fitted effect of over 55% in size
Target sequence (P10636 561-689 P618L limits assumed): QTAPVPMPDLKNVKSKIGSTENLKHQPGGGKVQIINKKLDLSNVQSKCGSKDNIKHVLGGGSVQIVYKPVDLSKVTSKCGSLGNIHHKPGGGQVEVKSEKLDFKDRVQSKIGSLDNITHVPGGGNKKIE
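K18 P301L tau (15 uM unlabeled/0.24 uM Alexa 594-labeled, final) + compound + heparin 20 uM final; 100 mM NaOAc pH 7; 6 hr 37 C; ThT 30 uM final added, 1 hr RT; FP ex 555/em 632 nm.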
Tau fluor cs – counter-screen for tau fibril formation inhibitors. Potency, µM (highest dose often 57.7 µM). hit rate 0.93% among 280,000. tau K18 P301L Alexa594 fluorescence, heparin fibrillization; also: nearly all actives have a fitted effect of over 55% in size
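Human tau K18 P301L (15 uM unlabeled, 0.24 uM Alexa 594-labeled) in 100 mM sodium acetate pH 7 with 20 uM heparin, 6 hr at 37 C. ThT 30 uM added, 1 hr ambient; Alexa 594 FP and total fluorescence read at 555/632 nm.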
Sfp PPTase inh – inhibitors of Bacillus subtilis Sfp phosphopantetheinyl transferase; Q9F4F7; Biochemical Sfp PPTase activity, qHTS; Potency, µM, usual class: inhibitors; hit rate 3.5% among 310,000; AID 1490;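 also: the enzyme is Sfp with the accession as filed and its product quenches rhodamine fluorescence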
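Reaction rates are the 30-min fluorescence difference (ex 525, em 598 nm) in wells containing 15 nM Sfp, 5 uM rhodamine-CoA and 12.5 uM BHQ-2-YbbR at pH 7.6 with 10 mM MgCl2.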
Tau ThT inhib – blocks human tau fibril formation measured by thioflavin T | recombinant tau K18 P301L, heparin-induced fibrillization, ThT fluorescence | Potency, µM (series often up to 57.4 µM), usual class: inhibitors | hit rate 2.1% among 270,000; also: nearly all actives have a fitted effect of over 55% in size
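ThT emission at 510 nm, taken 1 hr after adding 30 uM dye, quantifies aggregates formed when 20 uM heparin acts on human tau K18 P301L for 6 hr at 37 C.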
FBPA coupling cs – coupling enzyme interference in Giardia aldolase counter-screen; activity change, negative = inhibition, % at 58.2 µM, hits read low; coupling enzyme system counterscreen, AmpLite Red fluorescence; hit rate 0.67% among 290,000; in the data active = activity change below about -30%
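Counterscreen of the coupled detection system alone, without aldolase: glyceraldehyde-3-phosphate coupling enzymes plus AmpLite Red readout. Compounds at 57.5 uM final, 10 min RT preincubation, 20 min RT reaction, fluorescence 525/598 nm.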
Hits are given with their value; - = inactive; ? = inconclusive; . = no result given; ! = a repeat was not active; [ ] = dose if it differs, or a comment. Rows were chosen to be rich in hits. Some 5.2% of all compounds tested hit in one or more screens of this group. Unless noted, calls follow the shape of the dose curve; as a rule, active = well fitted curve in the direction sought with a large enough effect; inconclusive = small, poorly fitted or top-dose-only effect, or another doubt; inactive = no such curve, though single readings can be large; an effect the other way counts as inactive or inconclusive.

SMILES	Tau FP inhib	Tau fluor cs	Sfp PPTase inh	Tau ThT inhib	FBPA coupling cs
COc1cccc(Cn2c(=O)c(-c3cn(C)c4ccccc34)nc3cnc(N4CCNCC4)nc32)c1	.	.	?	.	-
O=C(O)CN1C(=O)/C(=C2\SC(=S)N(C(Cc3ccccc3)C(=O)O)C2=O)c2ccccc21 (stereo not drawn)	.	.	-	.	-
CC(C)(C)OC(=O)N1CCC(c2c(C(=O)NCc3ccco3)cnn2-c2ccc(F)cc2)CC1	-	-	.	-	.
Cc1ccccc1Oc1cc(NC(=O)Cn2cnc([N+](=O)[O-])c2)cc([N+](=O)[O-])c1	?	13µM[quencher]	-	?	-
Cc1ccc(C)c(CN2C(=O)COc3ccc(C(=O)c4ccccc4C(=O)O)cc32)c1	-	-	-	-	-35
Cc1[nH]n(-c2ccccc2)c(=O)c1/C=N/N1CCOCC1	-	-	-	-	-
CCc1nc(-c2ccc(-c3ccc(OC)cc3)nc2OC)no1	-	-	-	?	-
C=C(C)C(=O)N1CC2(CC(c3cccc(NC(=O)/C=C\C=C/C)c3)=NO2)C[C@H]1C(N)=O (stereo partly drawn)	-	-	20µM	-	-
COc1ccc(OC)c(-c2nc3c(C#N)c[nH]n3c2NC2CCCCC2)c1	-	-	.	-	.
COc1cc(NC(=O)COCc2cc(-c3ccc(F)cc3)on2)cc(OC)c1OC	-	-	.	?	.
CC/C=C\C[C@H](O)/C=C/C=C\C/C=C\C/C=C\CCCC(=O)O	-	-	-	-	-
COc1cc(/C=N/Nc2nc3ccccc3s2)ccc1OC(=O)c1ccccc1F	-	7.08µM[quencher]	-	?	-
c1ccc2[nH]c(NCCCN3CCOCC3)nc2c1	-	-	-	-	-
Cc1ccc(CNC(=O)c2ccc3c(c2)NC(=O)C(CS(=O)(=O)Cc2ccc(F)cc2)N3)cc1 (stereo not drawn)	?	-	.	?	.
CCN(CC)c1cc(Cl)c2nonc2c1N	-	-	-	-	-
O=C1/C(=C\c2cccnc2)SC(=S)N1C1CCS(=O)(=O)C1 (stereo not drawn)	-	-	79µM	?	-
O=C1C2C3C=CC(C3)C2C(=O)N1c1ccc2c(c1)OCO2 (stereo not drawn)	?	?	-	32µM	-
NC(C(=O)O)c1ccc(P(=O)(O)O)cc1 (stereo not drawn)	-	-	56µM	-	.
Cc1ccc(CNC(=O)CN2C(=O)CSc3ccc(S(=O)(=O)N4CCCC4)cc32)cc1	-	-	.	-	.
COc1ccc(/C=C/C(=O)Nc2ccc3nc4n(c(=O)c3c2)CCCC4)cc1OC	-	-	-	?	-
COc1ccc(N2CCN(C(=O)C3CCN(S(=O)(=O)c4cn(C)cn4)CC3)CC2)cc1	-	-	.	-	.
O=C1c2ccccc2C(=O)c2c(O)ccc(O)c21	?	-	?	?	-
N#CCCSc1ccccc1NC(=O)c1ccc(S(=O)(=O)N2CCCC2)cc1	-	-	5.6µM	-	-
CC(=O)C1=C(C)NC(SCC(=O)c2ccc(Cl)cc2Cl)=C(C#N)C1c1ccco1 (stereo not drawn)	-	?	45µM	?	-
Cc1cc(NC(=O)c2cc(-c3ccco3)on2)nn1Cc1ccc(Cl)cc1	-	-	17.8µM	-	-
SMILES	Tau FP inhib	Tau fluor cs	Sfp PPTase inh	Tau ThT inhib	FBPA coupling cs
CCNC(=S)N1CCNC(=O)C1CC(=O)OC (stereo not drawn)	-	-	79µM	-	-
C=C(C)Cn1c(=O)c2c(nc3n2CCN3c2cc(C)cc(C)c2)n(C)c1=O	-	-	.	-	.
CC(=O)c1sc(N/N=C2\CC3CCC2(C)C3(C)C)nc1C (stereo not drawn)	-[2.34 µM]	-	28µM	-	-
Oc1ccc(/C=N/Nc2nn3cnnc3c3ccccc23)cc1	-	?	56µM	.	-
CC(=O)c1ccc(-c2nc3ccccc3n2C)o1	-	-	40µM	?	-
COc1ccc(S(=O)(=O)NCCc2csc(-c3cccc(F)c3)n2)cc1OC	-	-	.	-	.
CC(=O)CC1OC(=O)C(Br)=C1NCc1ccccc1 (stereo not drawn)	?	-	-	8.9µM	-
Cc1ccccc1C(=O)Nc1ccc(OCc2cc(=O)n3cccc(C)c3n2)cc1	-	-	.	-	.
COc1ccc(-c2cc3nc(C)c(CCC(=O)N4CCN(c5ccccc5)CC4)c(C)n3n2)c(OC)c1	-	-	.	?	.
O=C1NC(c2cc(Cl)cc([N+](=O)[O-])c2O)Nc2ccccc21 (stereo not drawn)	-	-	-	7.1µM	-
COc1ccc(-c2nc3ccc(C(=O)NCCCN4CCOCC4)cc3nc2-c2ccc(OC)cc2)cc1	.	.	56µM	.	-
COc1ccccc1CNC(=O)Cc1c(C)c2c(cc(C)c3c(C)coc32)oc1=O	-	-	.	-	.
CC(C)OC(=O)c1cccc(C(=O)O)n1	-	-	50µM	-	-
CCN(CC)c1ccc(C(=O)O)cc1	-	-	-	-	-
Fc1ccc(-c2nnc(CSc3nnc4ccccn34)o2)cc1	-	-	-	-	-
O=S1(=O)C=C(Sc2nc3ccccc3s2)c2ccccc21	?	-	50.1µM	10µM	-
COc1ccc(C2=CSC(/N=C/c3ccc(F)cc3)=NN2)cc1	-	?	28.2µM	14.1µM	-
COc1cc(/C=N/NC(=O)CCn2c3ccccc3c3ccccc32)ccc1O	-	25µM[quencher]	-	?	-
CCOC(=O)CC1C(=O)NCCN1C(=O)c1cc2c(=O)n3cccc(C)c3nc2s1 (stereo not drawn)	-	-	-	-	-
N/C(=N\OS(=O)(=O)c1ccc2ccccc2c1)c1ccccn1	-	-	63µM	-	-
CNC(=S)NNc1nc(N2CCOCC2)nc(N2CCOCC2)n1	-	-	2.24µM	-	-
O=C(Nc1ccc(-c2csc(Nc3ccccc3)n2)cc1)c1cc([N+](=O)[O-])cc(C(F)(F)F)c1	-	4µM[quencher]	-	3.5µM	-
C/C(CC(=O)NCc1ccccc1)=N\NC(N)=S	-	-	45µM	-	-
O=Cc1[nH]c2ccccc2c1N(C(=O)CCl)c1ccc([N+](=O)[O-])cc1	?	?	-	16µM	-
Cc1[nH]n(-c2ccccc2)c(=O)c1C(c1ccccc1[N+](=O)[O-])C(C#N)C#N (stereo not drawn)	.	.	-	.	-
SMILES	Tau FP inhib	Tau fluor cs	Sfp PPTase inh	Tau ThT inhib	FBPA coupling cs
Cc1nc(SCC(=O)NC(=O)NC2CCCCC2)nc(C)c1C	?	-	50µM	-	-
S=c1[nH]nc(-c2ccco2)n1-c1ccccc1Cl	-	-	-	-	-
CC(C)OC(=O)CSc1nc(N)c(C#N)cc1C#N	-	-	-	?	-
O=C1CN(c2ccccc2)C(=S)N1C(=O)c1ccccc1	.	.	50µM	.	-
CC(C)N(CCNS(=O)(=O)c1ccc(Cl)cc1)C(C)C	-	-	-	-	-
Cc1ccc(/C=N\NC(=O)Cc2cccn2C)o1	-	-	40µM	?	-
CC1(C)CCC[C@@](C)([C@H]2CC[C@]3(C)[C@@H]2[C@H](O)CC2[C@@]4(C)CC[C@H](O)C(C)(C)[C@@H]4[C@@H](O)C[C@]23C)O1 (stereo partly drawn)	.	.	-	.	-
O=C(N/N=C/c1ccc(N2CCCC2)c([N+](=O)[O-])c1)c1cccnc1	-	-	-	14µM	-
Cc1cccc(Nc2nc3ccccc3n3c(N)nnc23)c1	?	-	.	-	.
CCOC(=O)c1cc2c(=O)n3ccccc3nc2n(Cc2ccco2)c1=NC(=O)c1ccccc1Br	-	-	.	?	.
Cc1n[nH]c(=S)n(NC(=O)CC(=O)Nn2c(=S)[nH]nc(C)c2=O)c1=O	-	-	-	-	-43
CC1(C)Cc2c(c(-c3ccco3)[nH]c(=O)c2C#N)CS1	?	-	-	?	-43
